Measured values from PubChem BioAssay (EPA / NIEHS).
Values joined by “and” are separate entries in the source; they are usually repeats but may differ in a detail not shown here. Identical values can stand only once. Some structures have more than one record in an assay (separate samples or runs), and their calls can disagree. Active and inactive are the calls of the source. Rule for the calls: active = hit-call score of the fitted dose curve at least 0.9, where 1 is the maximum; inactive = score below 0.9.

The compounds below were run on Interleukin-8 (IL8), CXCL8 (gene 3576) (assay: BSK_3C_IL8: BioMAP Diversity Plus: 3C Assay for Interleukin-8 (IL8) Biomarker Activity (AID 2283020)). Conditions: primary human endothelial cells (HUVEC); actives raise or lower the signal.
Method in brief: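 Using DMSO-treated wells as the baseline, bidirectional curve fitting was applied to ELISA-measured IL-8 from human umbilical vein endothelial cultures sampled 24 h after compound addition.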
OCC(F)(F)C(F)(F)C(F)(F)C(F)F was tested, and the outcome was “inactive”. Oc1ccc(Nc2ccccc2)cc1 was tested, and the AC50 was 0.0694 µM (active). O=C(O)C(F)(F)C(F)(F)OC(F)(F)F was tested, and the outcome was “inactive”. CCCCCCOC(=O)c1ccccc1O was tested, and the AC50 was 41.7 µM (active) and 44.8 µM (active). For O=S(=O)(O)C(F)(F)C(F)(F)C(F)(F)C(F)(F)C(F)(F)C(F)(F)C(F)(F)F, the outcome was “inactive”. With O=C(O)C(F)(F)C(F)(F)C(F)(F)C(F)(F)F the outcome was “inactive”. With O=C(O)C(F)(F)C(F)(F)C(F)(F)F the outcome was “inactive”. With C=CC(F)(F)C(F)(F)C(F)(F)C(F)(F)C(F)(F)C(F)(F)C(F)(F)C(F)(F)C=C the outcome was “inactive”. CC(=O)Nc1ccc(N=Nc2cc(C)ccc2O)cc1 was tested, and the outcome was “inactive”. N=C(N)C(F)(F)C(F)(F)C(F)(F)C(F)(F)C(F)(F)C(F)(F)C(F)(F)F was tested, and the outcome was “inactive”. O=C(O)C(F)(F)C(F)(F)C(F)(F)C(F)(F)C(F)(F)C(F)(F)C(F)(F)C(F)(F)Cl was tested, and the AC50 was 45.1 µM (active) and the outcome was “inactive”. With O=P(O)(O)OCCC(F)(F)C(F)(F)C(F)(F)C(F)(F)C(F)(F)C(F)(F)F the outcome was “inactive”. With CCCCCCCOC(=O)c1ccccc1C(=O)OCCCCCCC the outcome was “inactive”. For CCCCCCCCCCCCCCCC[N+](C)(C)Cc1ccccc1, the AC50 was 7.59 µM (active). FC(F)(F)C(F)(F)C(F)(F)CI was tested, and the outcome was “inactive”. O=C(O)C(F)(F)C(F)(F)C(F)(F)C(F)(F)C(F)(F)C(F)(F)C(F)(F)C(F)(F)C(F)(F)C(F)(F)C(F)(F)C(F)(F)C(F)(F)F was tested, and the outcome was “inactive”. For O=C(O)C(F)(F)C(F)(F)C(F)(F)C(F)(F)C(F)(F)C(F)(F)C(F)(F)C(F)(F)C(F)(F)C(F)(F)C(F)(F)C(F)(F)F, the AC50 was 23.6 µM (active) and 8.82 µM (active).
